From PubChem BioAssay AID1159580 (chemical genetic matrix, 2015)
In all, about 5,500 compounds went through this assay and about 2,000 (36%) were called active. Another 18% or so got no clear call; they are omitted. No stated cut-off is given here; in the data, active means normalized growth mostly below about 0.91 (no sharp cut-off); inconclusive means no clear call, values can overlap the other calls; inactive means mostly above about 0.92. This is one part of the list.

Experiment: chemical genetic growth profiling, strain panel (AID 1159580);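 further: tested at 20 µM; growth read once vehicle control cultures reached saturation at 30 °C; 1 = growth at the plate median or of vehicle wells; lower values mean less growth of the strain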
Conditions: growth OD

Measured: normalized growth

Oc1cc(O)c2c(c1)O[C@H](c1ccc(O)c(O)c1)[C@H](O)C2
inactive: S. cerevisiae deletion strains, locus YJR043C, strain POL32, active compounds read low 1.07 | S. cerevisiae deletion strains, locus YJR066W, strain TOR1, active compounds read low 0.94 | S. cerevisiae deletion strains, locus YKL009W, strain mrt4, active compounds read low 0.972 | S. cerevisiae deletion strains, locus YKL068W, active compounds read low 0.979 | S. cerevisiae deletion strains, locus YKL085W, strain MDH1 (second series), active compounds read low 0.981 | S. cerevisiae deletion strains, locus YKL085W, strain MDH1, active compounds read low 0.981 | S. cerevisiae deletion strains, locus YKL160W, strain elf1, active compounds read low 1 | S. cerevisiae deletion strains, locus YKR001C, strain vps1, active compounds read low 1 | S. cerevisiae deletion strains, locus YKR026C, strain gcn3, active compounds read low 1 | S. cerevisiae deletion strains, locus YKR091W, strain srl3, active compounds read low 0.999 | S. cerevisiae deletion strains, locus YLL001W, strain dnm1, active compounds read low 0.994 | S. cerevisiae deletion strains, locus YLL026W, active compounds read low 1.01 | S. cerevisiae deletion strains, locus YLL041C, strain sdh2, active compounds read low 1.01 | S. cerevisiae deletion strains, locus YLR027C, strain aat2, active compounds read low 0.996 | S. cerevisiae deletion strains, locus YLR039C, strain RIC1, active compounds read low 1.08 | S. cerevisiae deletion strains, locus YLR058C, strain SHM2, active compounds read low 1.01 | S. cerevisiae deletion strains, locus YLR102C, strain apc9, active compounds read low 0.982 | S. cerevisiae deletion strains, locus YLR113W, strain HOG1, active compounds read low 1.02 | S. cerevisiae deletion strains, locus YLR221C, strain rsa3, active compounds read low 1.04 | S. cerevisiae deletion strains, locus YLR258W, strain gsy2, active compounds read low 1.01 | S. cerevisiae deletion strains, locus YLR262C, strain YPT6 (second series), active compounds read low 0.997 | S. cerevisiae deletion strains, locus YLR262C, strain YPT6, active compounds read low 1.06 | S. cerevisiae deletion strains, locus YLR268W, strain sec22, active compounds read low 0.979 | S. cerevisiae deletion strains, locus YLR320W, strain mms22, active compounds read low 1.05 | S. cerevisiae deletion strains, locus YLR330W, strain CHS5, active compounds read low 1.01 | S. cerevisiae deletion strains, locus YLR342W, strain FKS1 (second series), active compounds read low 1.04 | S. cerevisiae deletion strains, locus YLR342W, strain FKS1, active compounds read low 1.01 | S. cerevisiae deletion strains, locus YLR357W, strain rsc2, active compounds read low 0.992 | S. cerevisiae deletion strains, locus YLR370C, strain arc18, active compounds read low 1.01 | S. cerevisiae deletion strains, locus YLR371W, strain rom2, active compounds read low 0.975 | S. cerevisiae deletion strains, locus YLR384C, strain iki3, active compounds read low 0.995 | S. cerevisiae deletion strains, locus YLR418C, strain cdc73, active compounds read low 1.03 | S. cerevisiae deletion strains, locus YML016C, strain PPZ1, active compounds read low 0.992 | S. cerevisiae deletion strains, locus YML032C, strain rad52, active compounds read low 1.01 | S. cerevisiae deletion strains, locus YML120C, strain ndi1, active compounds read low 0.996 | S. cerevisiae deletion strains, locus YML124C, strain tub3, active compounds read low 0.992 | S. cerevisiae deletion strains, locus YMR058W, strain fet3, active compounds read low 1.02 | S. cerevisiae deletion strains, locus YMR078C, strain ctf18, active compounds read low 0.977 | S. cerevisiae deletion strains, locus YMR125W, strain sto1, active compounds read low 1 | S. cerevisiae deletion strains, locus YMR129W, active compounds read low 1 | S. cerevisiae deletion strains, locus YMR205C, strain PFK2, active compounds read low 1.03 | S. cerevisiae deletion strains, locus YMR223W, strain ubp8, active compounds read low 1 | S. cerevisiae deletion strains, locus YMR231W, strain pep5, active compounds read low 0.981 | S. cerevisiae deletion strains, locus YMR307W, strain GAS1, active compounds read low 1.22 | S. cerevisiae deletion strains, locus YNL067W, strain RPL9B, active compounds read low 0.971 | S. cerevisiae deletion strains, locus YNL071W, strain lat1, active compounds read low 1.01 | S. cerevisiae deletion strains, locus YNL183C, strain NPR1, active compounds read low 0.95 | S. cerevisiae deletion strains, locus YNL209W, strain ssb2, active compounds read low 0.994 | S. cerevisiae deletion strains, locus YNL233W, strain BNI4, active compounds read low 1.01 | S. cerevisiae deletion strains, locus YNL248C, strain rpa49, active compounds read low 1 | S. cerevisiae deletion strains, locus YNL250W, strain rad50, active compounds read low 0.937 | S. cerevisiae deletion strains, locus YNL271C, strain bni1, active compounds read low 0.984 | S. cerevisiae deletion strains, locus YNL298W, strain CLA4, active compounds read low 1.01 | S. cerevisiae deletion strains, locus YNL307C, strain MCK1, active compounds read low 0.977 | S. cerevisiae deletion strains, locus YNL322C, strain KRE1 (second series), active compounds read low 1.01 | S. cerevisiae deletion strains, locus YNL322C, strain KRE1, active compounds read low 1.01 | S. cerevisiae deletion strains, locus YNR049C, strain mso1, active compounds read low 1.01 | S. cerevisiae deletion strains, locus YNR052C, strain pop2, active compounds read low 0.991 | S. cerevisiae deletion strains, locus YOL006C, strain TOP1, active compounds read low 1.03 | S. cerevisiae deletion strains, locus YOL012C, strain htz1 1.18 | S. cerevisiae deletion strains, locus YOL147C, strain pex11, active compounds read low 0.998 | S. cerevisiae deletion strains, locus YOR001W, strain rrp6, active compounds read low 1.04 | S. cerevisiae deletion strains, locus YOR061W, strain CKA2, active compounds read low 0.998 | S. cerevisiae deletion strains, locus YOR069W, strain VPS5, active compounds read low 0.999 | S. cerevisiae deletion strains, locus YOR070C, strain gyp1, active compounds read low 1 | S. cerevisiae deletion strains, locus YOR080W, strain dia2, active compounds read low 1.01 | S. cerevisiae deletion strains, locus YOR083W, strain WHI5, active compounds read low 1.01 | S. cerevisiae deletion strains, locus YOR106W, strain vam3, active compounds read low 1.03 | S. cerevisiae deletion strains, locus YOR136W, strain idh2, active compounds read low 0.985 | S. cerevisiae deletion strains, locus YOR144C, strain elg1, active compounds read low 1.01 | S. cerevisiae deletion strains, locus YOR184W, strain ser1, active compounds read low 1 | S. cerevisiae deletion strains, locus YOR231W, strain MKK1, active compounds read low 0.992 | S. cerevisiae deletion strains, locus YOR265W, strain rbl2, active compounds read low 1.02 | S. cerevisiae deletion strains, locus YOR270C, strain vph1, active compounds read low 1.08 | S. cerevisiae deletion strains, locus YOR290C, strain snf2, active compounds read low 0.99 | S. cerevisiae deletion strains, locus YOR316C, strain cot1, active compounds read low 0.989 | S. cerevisiae deletion strains, locus YPL051W, strain arl3, active compounds read low 1.01 | S. cerevisiae deletion strains, locus YPL078C, strain atp4, active compounds read low 1.03 | S. cerevisiae deletion strains, locus YPL106C, strain sse1, active compounds read low 1.01 | S. cerevisiae deletion strains, locus YPL240C, strain hsp82, active compounds read low 1.01 | S. cerevisiae deletion strains, locus YPL256C, strain CLN2, active compounds read low 0.98 | S. cerevisiae deletion strains, locus YPR119W, strain clb2, active compounds read low 0.978 | S. cerevisiae deletion strains, locus YPR141C, strain kar3, active compounds read low 0.976 | S. cerevisiae deletion strains, locus YPR163C, strain tif3, active compounds read low 0.991 | S. cerevisiae deletion strains, locus YPR167C, strain met16, active compounds read low 0.987 | S. cerevisiae deletion strains, strain wtn01, active compounds read low 0.992 | S. cerevisiae strains, strain wild type, active compounds read low 1.01
